The supplement of paper PMC6609913
Where a name gives a salt, the structure may show the parent alone. ± gives the standard deviation of the averaged measurements. The full ranking holds about 1,300 compounds; the median of “normalised cell viability” is about 1, and the lowest 2% start at about 0.15. The sample as a whole holds a higher share of the lowest values than the screen did.

Tested on: V-C8 + BRCA2 (BRCA2-proficient hamster cells)
Experiment: normalised cell viability (fraction of plate median); higher = more viable cells (less toxic)
Conditions: 5 µM
Method in brief: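 Cell viability was measured with a resazurin assay, normalised to the plate median (modified robust per cent of sample) and averaged over triplicate wells. Hamster V-C8 cells lacking BRCA2 and V-C8 cells with BRCA2 restored were seeded in 96-well plates. After 24 h, library drugs from 10 mM DMSO stocks were added at a final 5 μM in 100 μl medium and left for 3 days (screen 1) or 6 days (screen 2), with solvent-only wells alongside.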

SMILES | normalised cell viability (treatment time: 3 days) | normalised cell viability (treatment time: 6 days)
COc1ccc(C(=O)CC(=O)c2ccc(C(C)(C)C)cc2)cc1 [Avobenzone] | 1.02 ± 0.057 | 1.04 ± 0.12
O=C1CC2(CCCC2)CC(=O)N1CCCCN1CCN(c2ncccn2)CC1 [Buspirone hydrochloride] | 0.997 ± 0.038 | 1.083 ± 0.0083
CC(C)n1c(/C=C/C(O)CC(O)CC(=O)O)c(-c2ccc(F)cc2)c2ccccc21 (configuration not stated) [Fluvastatin sodium salt] | 0.134 ± 0.0077 | 0.155 ± 0.013
CO[C@@]1(NC(=O)CSCC#N)C(=O)N2C(C(=O)O)=C(CSc3nnnn3C)CS[C@@H]21 [Cefmetazole sodium salt] | 0.959 ± 0.029 | 0.98 ± 0.072
O=C(Nc1cccc2c(=O)cc(-c3nnn[nH]3)oc12)c1ccc(OCCCCc2ccccc2)cc1 [Pranlukast] | 1.06 ± 0.05 | 1.08 ± 0.049
CC(C)NCC(O)c1ccc2ccccc2c1 (stereo not drawn) [Pronethalol hydrochloride] | 0.972 ± 0.037 | 0.995 ± 0.041
CCN(CC)CCCC(C)Nc1ccnc2cc(Cl)ccc12 (configuration not stated) [Chloroquine diphosphate] | 0.852 ± 0.023 | 0.938 ± 0.082
CN(C)CCN(Cc1cccs1)c1ccccn1 [Methapyrilene hydrochloride] | 1.12 ± 0.021 | 1.04 ± 0.042
CN1CCCN=C1/C=C/c1cccs1 [Pyrantel tartrate] | 1.04 ± 0.05 | 1.03 ± 0.026
CC(C)COCC(CN(Cc1ccccc1)c1ccccc1)N1CCCC1 (stereo not drawn) [Bepridil hydrochloride] | 0.938 ± 0.069 | 0.828 ± 0.035
C[C@@H]1CN(c2c(F)c(N)c3c(=O)c(C(=O)O)cn(C4CC4)c3c2F)C[C@H](C)N1 [Sparfloxacin] | 1.027 ± 0.009 | 1.05 ± 0.056
O=C(CCCN1CCN(c2ccccn2)CC1)c1ccc(F)cc1 [Azaperone] | 1.1 ± 0.34 | 0.902 ± 0.052
CCC1(c2ccccc2)C(=O)NCNC1=O [Primidone] | 0.947 ± 0.13 | 0.951 ± 0.1
CCN(CC)CCCC(C)Nc1c2ccc(Cl)cc2nc2ccc(OC)cc12 (configuration not stated) [Quinacrine dihydrochloride dihydrate] | 0.133 ± 0.0038 | 0.107 ± 0.0083
Clc1ccc(COC(Cn2ccnc2)c2ccc(Cl)cc2Cl)cc1 (stereo not drawn) [Econazole nitrate] | 1 ± 0.025 | 1.04 ± 0.049
CN1C(C(=O)Nc2ccccn2)=C(O)c2ccccc2S1(=O)=O [Piroxicam] | 1.02 ± 0.032 | 1.05 ± 0.015
COc1cc([C@@H]2c3cc4c(cc3[C@@H](O[C@@H]3O[C@@H]5CO[C@@H](C)O[C@H]5[C@H](O)[C@H]3O)[C@H]3COC(=O)[C@H]23)OCO4)cc(OC)c1O [Etoposide] | 0.141 ± 0.0097 | 0.15 ± 0.017
COc1cccc2c1C(=O)c1c(O)c3c(c(O)c1C2=O)C[C@@](O)(C(=O)CO)C[C@@H]3O[C@H]1C[C@H](N)[C@@H](O)[C@H](C)O1 [Epirubicin hydrochloride] | 0.136 ± 0.0036 | 0.153 ± 0.024
OCCN1CCN(CCCN2c3ccccc3Sc3ccc(C(F)(F)F)cc32)CC1 [Fluphenazine dihydrochloride] | 0.825 ± 0.062 | 0.662 ± 0.096
COc1cccc2c1C(=O)c1c(O)c3c(c(O)c1C2=O)C[C@@](O)(C(C)=O)C[C@@H]3O[C@H]1C[C@H](N)[C@H](O)[C@H](C)O1 [Daunorubicin hydrochloride] | 0.136 ± 0.0082 | 0.128 ± 0.015
CC(C)c1c(C(=O)Nc2ccccc2)c(-c2ccccc2)c(-c2ccc(F)cc2)n1CC[C@@H](O)C[C@@H](O)CC(=O)O [Atorvastatin] | 0.701 ± 0.01 | 0.743 ± 0.017
Cc1onc(-c2c(F)cccc2Cl)c1C(=O)N[C@@H]1C(=O)N2[C@@H]1SC(C)(C)[C@@H]2C(=O)O [Flucloxacillin sodium] | 1.02 ± 0.065 | 0.984 ± 0.016
O=C1c2cccc(O)c2C(=O)c2c(O)cccc21 [1,8-Dihydroxyanthraquinone] | 0.853 ± 0.051 | 0.914 ± 0.076

SMILES | normalised cell viability (treatment time: 3 days) | normalised cell viability (treatment time: 6 days)
NS(=O)(=O)c1cc(Cl)c(Cl)c(S(N)(=O)=O)c1 [Dichlorphenamide] | 1.09 ± 0.05 | 0.961 ± 0.035
CCOC(=O)[N-]c1c[n+](N2CCOCC2)no1 [Molsidomine] | 1.04 ± 0.05 | 1.1 ± 0.028
O=C1NCC2(CCN(CCc3ccccc3)CC2)O1 [Fenspiride hydrochloride] | 1.03 ± 0.051 | 1.06 ± 0.068
O=C1c2c(O)cccc2Cc2cccc(O)c21 [Anthralin] | 0.979 ± 0.036 | 0.978 ± 0.018
CC(C)(C)NCC(O)c1cc(O)cc(O)c1 (configuration not stated) [Terbutaline hemisulfate] | 0.45 ± 0.037 | 0.5206 ± 0.0045
CCN(CC)CCc1nc(-c2ccccc2)no1 [Oxalamine citrate salt] | 1 ± 0.018 | 1.01 ± 0.03
C[C@@H]1CCC[C@H](C)N1NC(=O)c1ccc(Cl)c(S(N)(=O)=O)c1 [Clopamide] | 1.22 ± 0.11 | 0.9899 ± 0.0083
CN(C/C=C/C#CC(C)(C)C)Cc1cccc2ccccc12 [Terbinafine] | 0.206 ± 0.0049 | 0.339 ± 0.031
CCN(CC)CCOCCOC(=O)C1(c2ccccc2)CCCC1 [Carbetapentane citrate] | 0.163 ± 0.0089 | 0.181 ± 0.0049
Cc1cc(=O)n(-c2ccccc2)n1C [Antipyrine] | 0.997 ± 0.038 | 1.02 ± 0.046
CS(=O)(=O)c1ccc([C@@H](O)[C@@H](CO)NC(=O)C(Cl)Cl)cc1 [Thiamphenicol] | 0.9701 ± 0.0087 | 0.927 ± 0.02
CC1(C)S[C@@H]2[C@H](NC(=O)[C@H](C(=O)O)c3ccsc3)C(=O)N2[C@H]1C(=O)O [Ticarcillin sodium] | 1.02 ± 0.021 | 1.04 ± 0.097
Nc1ccc(/N=N/c2ccccc2)c(N)n1 [Phenazopyridine hydrochloride] | 1.02 ± 0.039 | 1.04 ± 0.035
NC(=O)c1cnccn1 [Pyrazinamide] | 1.14 ± 0.039 | 1.02 ± 0.043
CC(=O)Nc1ccc(CC(=O)O)cc1 [Actarit] | 1.038 ± 0.0059 | 1.07 ± 0.12
NCCc1c[nH]cn1 [Histamine dihydrochloride] | 0.994 ± 0.016 | 0.991 ± 0.064
Clc1cc(Cl)c(OCC#CI)cc1Cl [Haloprogin] | 0.278 ± 0.01 | 0.247 ± 0.048
NC(=O)c1cc[n+](CC2=C(C(=O)[O-])N3C(=O)[C@@H](NC(=O)[C@@H](c4ccccc4)S(=O)(=O)O)[C@H]3SC2)cc1 [Cefsulodin sodium salt] | 0.981 ± 0.043 | 1.06 ± 0.048
CC(C)NC(=N)NC(=N)Nc1ccc(Cl)cc1 [Proguanil hydrochloride] | 0.211 ± 0.013 | 0.203 ± 0.015
CCOC(=O)c1ccc(N)cc1 [Benzocaine] | 0.871 ± 0.023 | 0.9583 ± 0.0066
C[C@@H]1NC(=O)NC1=O [Methylhydantoin-5-(L)] | 0.988 ± 0.053 | 1.07 ± 0.046
Cn1cnc([N+](=O)[O-])c1Sc1ncnc2[nH]cnc12 [Azathioprine] | 0.93 ± 0.032 | 0.93 ± 0.045
CN1CCN(CCCN2c3ccccc3Sc3ccc(S(=O)(=O)N(C)C)cc32)CC1 [Thioproperazine dimesylate] | 0.884 ± 0.11 | 0.834 ± 0.039
